Assay results from ChEMBL document CHEMBL1961873, “Compounds: GSK PKIS; Assays: Nanosyn kinase panel” (2012).

Key:
[1] = molecular target: Fibroblast growth factor receptor 4 (Homo sapiens) (UniProt P22455); settings: at 1 µM;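 also: reported figure is the averaged percent inhibition of FGFR4, from the GSK PKIS kinase screening panel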
[2] = molecular target: Tyrosine-protein kinase Fgr (Homo sapiens) (UniProt P09769); settings: at 0.1 µM
[3] = molecular target: Tyrosine-protein kinase Fgr (Homo sapiens) (UniProt P09769); settings: at 1 µM
[4] = molecular target: Vascular endothelial growth factor receptor 1 (Homo sapiens) (UniProt P17948); settings: at 0.1 µM
Vascular endothelial growth factor receptor 1 (Homo sapiens), sequence (P17948 whole entry): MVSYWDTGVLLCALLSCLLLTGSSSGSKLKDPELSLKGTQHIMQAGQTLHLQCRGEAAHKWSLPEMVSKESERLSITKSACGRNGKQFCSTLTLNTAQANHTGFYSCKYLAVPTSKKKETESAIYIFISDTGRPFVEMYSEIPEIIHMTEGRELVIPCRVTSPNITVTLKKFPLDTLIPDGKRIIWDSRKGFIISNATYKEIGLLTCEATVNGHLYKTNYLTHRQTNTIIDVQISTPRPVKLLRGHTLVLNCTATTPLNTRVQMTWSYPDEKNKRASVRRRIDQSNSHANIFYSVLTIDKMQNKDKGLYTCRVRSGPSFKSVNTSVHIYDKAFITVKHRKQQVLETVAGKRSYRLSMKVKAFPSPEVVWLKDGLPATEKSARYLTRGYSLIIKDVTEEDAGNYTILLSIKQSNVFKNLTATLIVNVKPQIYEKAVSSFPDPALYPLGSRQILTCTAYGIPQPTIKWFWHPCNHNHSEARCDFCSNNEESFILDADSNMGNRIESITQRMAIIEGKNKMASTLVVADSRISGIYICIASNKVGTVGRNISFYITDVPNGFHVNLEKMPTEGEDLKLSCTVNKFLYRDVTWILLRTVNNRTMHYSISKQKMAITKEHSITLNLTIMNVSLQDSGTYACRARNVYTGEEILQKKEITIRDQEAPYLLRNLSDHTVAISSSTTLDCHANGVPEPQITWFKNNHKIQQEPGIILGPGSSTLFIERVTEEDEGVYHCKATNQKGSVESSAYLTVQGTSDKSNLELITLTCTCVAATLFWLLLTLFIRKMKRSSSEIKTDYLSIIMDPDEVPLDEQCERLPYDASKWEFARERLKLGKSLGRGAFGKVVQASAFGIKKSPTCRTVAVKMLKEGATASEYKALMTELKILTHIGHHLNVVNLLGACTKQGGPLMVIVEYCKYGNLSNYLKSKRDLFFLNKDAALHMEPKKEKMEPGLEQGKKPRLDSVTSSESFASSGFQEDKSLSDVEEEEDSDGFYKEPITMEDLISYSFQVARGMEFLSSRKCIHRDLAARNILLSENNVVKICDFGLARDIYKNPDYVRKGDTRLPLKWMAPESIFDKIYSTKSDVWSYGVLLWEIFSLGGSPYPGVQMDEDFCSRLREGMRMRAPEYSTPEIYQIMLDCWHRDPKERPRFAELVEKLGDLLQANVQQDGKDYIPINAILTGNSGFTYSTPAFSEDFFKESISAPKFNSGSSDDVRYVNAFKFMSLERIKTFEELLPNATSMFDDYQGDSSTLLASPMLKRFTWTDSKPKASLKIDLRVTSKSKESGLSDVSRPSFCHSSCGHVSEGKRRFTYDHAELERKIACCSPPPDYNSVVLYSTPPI

[5] = molecular target: Vascular endothelial growth factor receptor 1 (Homo sapiens) (UniProt P17948); settings: at 1 µM
[6] = molecular target: Receptor-type tyrosine-protein kinase FLT3 (Homo sapiens) (UniProt P36888); settings: at 0.1 µM
[7] = molecular target: Receptor-type tyrosine-protein kinase FLT3 (Homo sapiens) (UniProt P36888); settings: at 1 µM
[8] = test system: T1, Receptor-type tyrosine-protein kinase FLT3 (Homo sapiens), P36888 [D835Y]; settings: at 0.1 µM
T1 sequence (whole entry): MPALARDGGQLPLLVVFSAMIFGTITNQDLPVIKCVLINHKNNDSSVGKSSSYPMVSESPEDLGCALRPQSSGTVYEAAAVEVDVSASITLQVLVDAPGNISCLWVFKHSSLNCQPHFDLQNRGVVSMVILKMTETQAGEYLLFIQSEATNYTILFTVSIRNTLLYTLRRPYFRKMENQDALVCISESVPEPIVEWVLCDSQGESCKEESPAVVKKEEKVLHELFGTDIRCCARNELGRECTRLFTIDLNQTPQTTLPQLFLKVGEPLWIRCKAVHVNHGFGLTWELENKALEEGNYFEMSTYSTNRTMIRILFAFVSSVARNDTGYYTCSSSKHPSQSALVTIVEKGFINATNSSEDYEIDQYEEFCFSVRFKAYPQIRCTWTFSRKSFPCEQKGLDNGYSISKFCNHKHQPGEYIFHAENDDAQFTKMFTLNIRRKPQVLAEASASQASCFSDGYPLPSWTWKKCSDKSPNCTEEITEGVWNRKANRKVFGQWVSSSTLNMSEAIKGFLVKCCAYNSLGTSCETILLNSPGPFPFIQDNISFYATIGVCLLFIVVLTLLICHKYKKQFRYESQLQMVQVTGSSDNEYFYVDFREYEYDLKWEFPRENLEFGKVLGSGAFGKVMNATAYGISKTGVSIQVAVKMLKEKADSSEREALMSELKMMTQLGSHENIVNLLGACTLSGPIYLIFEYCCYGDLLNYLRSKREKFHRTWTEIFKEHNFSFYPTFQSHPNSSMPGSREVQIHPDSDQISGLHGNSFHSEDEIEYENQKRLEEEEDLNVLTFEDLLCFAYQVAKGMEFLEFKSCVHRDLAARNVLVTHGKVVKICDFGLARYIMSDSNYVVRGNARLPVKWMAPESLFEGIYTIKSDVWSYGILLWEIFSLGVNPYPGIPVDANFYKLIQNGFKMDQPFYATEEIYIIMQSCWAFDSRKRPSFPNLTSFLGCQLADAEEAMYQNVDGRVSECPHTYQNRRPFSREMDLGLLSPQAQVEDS

[9] = molecular target: Non-receptor tyrosine-protein kinase TYK2 (Homo sapiens) (UniProt P29597); settings: at 1 µM;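 also: values are mean percent inhibition of TYK2 kinase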
Non-receptor tyrosine-protein kinase TYK2 (Homo sapiens), sequence (P29597 whole entry): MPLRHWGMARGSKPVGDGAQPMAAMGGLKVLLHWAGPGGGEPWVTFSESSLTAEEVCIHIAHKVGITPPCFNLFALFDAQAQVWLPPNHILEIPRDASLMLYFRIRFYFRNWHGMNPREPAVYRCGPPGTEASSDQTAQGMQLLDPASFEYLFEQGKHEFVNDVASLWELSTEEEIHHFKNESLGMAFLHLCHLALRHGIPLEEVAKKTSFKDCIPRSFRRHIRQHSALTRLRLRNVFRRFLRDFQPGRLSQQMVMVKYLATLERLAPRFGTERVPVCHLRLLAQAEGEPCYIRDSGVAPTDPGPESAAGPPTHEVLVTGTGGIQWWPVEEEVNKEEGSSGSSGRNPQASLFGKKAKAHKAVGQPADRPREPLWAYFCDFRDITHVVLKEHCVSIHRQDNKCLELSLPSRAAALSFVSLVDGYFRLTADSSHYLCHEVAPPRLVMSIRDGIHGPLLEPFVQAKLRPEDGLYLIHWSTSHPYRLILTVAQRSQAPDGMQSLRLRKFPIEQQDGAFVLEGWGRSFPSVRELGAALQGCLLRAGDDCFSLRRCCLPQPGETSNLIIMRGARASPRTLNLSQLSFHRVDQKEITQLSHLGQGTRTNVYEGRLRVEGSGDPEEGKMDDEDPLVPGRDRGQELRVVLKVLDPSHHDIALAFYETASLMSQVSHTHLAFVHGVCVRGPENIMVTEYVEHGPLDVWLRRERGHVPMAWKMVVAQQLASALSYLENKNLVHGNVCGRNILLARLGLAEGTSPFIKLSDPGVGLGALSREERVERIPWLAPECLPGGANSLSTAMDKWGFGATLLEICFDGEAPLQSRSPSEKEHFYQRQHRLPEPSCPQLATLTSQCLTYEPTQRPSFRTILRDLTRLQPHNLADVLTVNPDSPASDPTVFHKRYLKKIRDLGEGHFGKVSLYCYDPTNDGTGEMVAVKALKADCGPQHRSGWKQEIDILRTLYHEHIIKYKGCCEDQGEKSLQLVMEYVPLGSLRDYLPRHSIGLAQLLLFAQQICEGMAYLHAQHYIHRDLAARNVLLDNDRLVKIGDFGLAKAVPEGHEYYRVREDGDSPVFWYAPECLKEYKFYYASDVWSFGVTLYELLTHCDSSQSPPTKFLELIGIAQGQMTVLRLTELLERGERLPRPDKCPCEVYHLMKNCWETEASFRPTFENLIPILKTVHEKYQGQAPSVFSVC

[10] = molecular target: T2, Tyrosine-protein kinase receptor TYRO3 (Homo sapiens) (UniProt Q06418); settings: at 0.1 µM;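 also: reported percentages are averaged inhibition values of TYRO3 kinase activity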
T2 sequence (whole entry): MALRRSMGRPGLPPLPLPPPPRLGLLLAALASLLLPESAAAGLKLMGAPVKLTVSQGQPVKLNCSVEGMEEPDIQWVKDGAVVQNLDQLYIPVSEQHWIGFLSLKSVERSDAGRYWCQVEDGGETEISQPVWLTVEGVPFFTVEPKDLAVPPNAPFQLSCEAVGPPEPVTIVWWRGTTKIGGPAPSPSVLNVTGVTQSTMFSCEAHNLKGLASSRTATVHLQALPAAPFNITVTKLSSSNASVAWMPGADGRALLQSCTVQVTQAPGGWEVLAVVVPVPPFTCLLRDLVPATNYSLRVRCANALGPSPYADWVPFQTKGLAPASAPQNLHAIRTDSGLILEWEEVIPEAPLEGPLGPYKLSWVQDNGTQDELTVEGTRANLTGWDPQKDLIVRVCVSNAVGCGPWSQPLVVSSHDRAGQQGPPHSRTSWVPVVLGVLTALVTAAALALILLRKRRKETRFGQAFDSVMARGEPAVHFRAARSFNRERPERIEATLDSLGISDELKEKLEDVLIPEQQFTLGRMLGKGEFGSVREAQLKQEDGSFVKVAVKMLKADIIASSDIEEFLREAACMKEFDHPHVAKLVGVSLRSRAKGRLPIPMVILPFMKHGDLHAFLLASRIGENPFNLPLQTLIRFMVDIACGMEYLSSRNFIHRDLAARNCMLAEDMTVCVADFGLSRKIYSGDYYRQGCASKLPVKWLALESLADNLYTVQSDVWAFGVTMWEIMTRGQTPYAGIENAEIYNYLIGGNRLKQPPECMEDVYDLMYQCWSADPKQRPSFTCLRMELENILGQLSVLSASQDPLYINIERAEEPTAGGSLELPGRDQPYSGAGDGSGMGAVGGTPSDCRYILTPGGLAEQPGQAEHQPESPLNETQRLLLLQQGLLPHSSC

Fibroblast growth factor receptor 4 (Homo sapiens), sequence (P22455 22-802 limits assumed): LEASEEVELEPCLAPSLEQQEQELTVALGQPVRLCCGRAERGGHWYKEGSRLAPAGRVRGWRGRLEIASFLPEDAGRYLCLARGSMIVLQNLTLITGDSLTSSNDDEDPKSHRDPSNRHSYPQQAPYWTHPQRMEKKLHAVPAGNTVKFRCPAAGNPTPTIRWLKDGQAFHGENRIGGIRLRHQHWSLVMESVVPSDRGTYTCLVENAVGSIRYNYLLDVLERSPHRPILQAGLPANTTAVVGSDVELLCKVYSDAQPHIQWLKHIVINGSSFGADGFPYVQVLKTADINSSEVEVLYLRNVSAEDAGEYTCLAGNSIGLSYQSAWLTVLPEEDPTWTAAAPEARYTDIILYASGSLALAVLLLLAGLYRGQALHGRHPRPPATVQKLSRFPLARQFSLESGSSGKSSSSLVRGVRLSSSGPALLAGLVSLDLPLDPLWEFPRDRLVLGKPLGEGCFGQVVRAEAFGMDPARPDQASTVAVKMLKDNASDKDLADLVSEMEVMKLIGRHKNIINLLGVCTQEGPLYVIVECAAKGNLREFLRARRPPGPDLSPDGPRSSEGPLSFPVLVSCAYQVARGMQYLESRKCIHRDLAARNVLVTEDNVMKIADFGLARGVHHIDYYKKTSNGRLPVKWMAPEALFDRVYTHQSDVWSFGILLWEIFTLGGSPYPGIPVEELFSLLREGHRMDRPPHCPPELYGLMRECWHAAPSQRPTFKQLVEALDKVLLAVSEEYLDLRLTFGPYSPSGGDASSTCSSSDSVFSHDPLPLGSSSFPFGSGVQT
Tyrosine-protein kinase Fgr (Homo sapiens), sequence (P09769 2-529 limits assumed): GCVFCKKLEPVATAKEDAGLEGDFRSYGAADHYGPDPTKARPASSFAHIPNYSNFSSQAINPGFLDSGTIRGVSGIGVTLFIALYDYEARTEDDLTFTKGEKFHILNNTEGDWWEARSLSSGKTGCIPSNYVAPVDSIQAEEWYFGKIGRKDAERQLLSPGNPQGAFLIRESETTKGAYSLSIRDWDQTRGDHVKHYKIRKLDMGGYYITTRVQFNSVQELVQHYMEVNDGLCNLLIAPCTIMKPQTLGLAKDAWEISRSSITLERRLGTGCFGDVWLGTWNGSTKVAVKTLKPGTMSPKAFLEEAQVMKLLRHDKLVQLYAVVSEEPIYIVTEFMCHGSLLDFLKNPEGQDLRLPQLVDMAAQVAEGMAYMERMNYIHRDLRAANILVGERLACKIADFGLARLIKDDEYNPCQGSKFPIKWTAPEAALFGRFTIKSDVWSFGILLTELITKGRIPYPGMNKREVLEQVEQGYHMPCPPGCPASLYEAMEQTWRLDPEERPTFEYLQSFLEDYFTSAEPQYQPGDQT

| SMILES | inhibition [1] | inhibition [2] | inhibition [3] | inhibition [4] | inhibition [5] | inhibition [6] | inhibition [7] | inhibition [8] | inhibition [9] | inhibition [10] |
| --- | --- | --- | --- | --- | --- | --- | --- | --- | --- | --- |
| COC(=O)c1sc(-n2cnc3cc(OC)c(OC)cc32)cc1OCc1ccccc1C(F)(F)F | 1.85% | 3.32% | 17.2% | 1.32% | 9.57% | 2.55% | 8.27% | -4.92% | -3.12% | 2.58% |
| Nc1nc(-c2ccc(F)cc2)c(-c2ccc3ncccc3n2)s1 | 3.47% | 6.43% | 14.1% | -0.09% | 6.56% | 3.5% | 3.75% | 1.18% | -1.99% | 3.01% |
| NS(=O)(=O)c1ccc(N/N=C2\C(=O)Nc3ccc4ncccc4c32)cc1 | 6.88% | 8.01% | 42.4% | 11% | 59.6% | 23.9% | 73.2% | 35.1% | 33.5% | 7.02% |
| CN1CCC(n2cnc(-c3ccc(F)cc3)c2-c2ccnc(N)n2)CC1 | 4.3% | 4.22% | 8.36% | -0.81% | 2.41% | -0.36% | 1.76% | -8.15% | -0.01% | 1.97% |
| N#Cc1c(NC(=O)CN2CCOCC2)sc2c1CCCC2 | 2.81% | 2.52% | 4.31% | 0.23% | 4.24% | 1.8% | 4.78% | 0.3% | -0.83% | 2.15% |
| CCN(CC)S(=O)(=O)c1ccc(OC)c(Nc2ncc(-c3ccccc3)o2)c1 | 3.57% | 10.4% | 38.8% | 7.45% | 30.6% | 10.2% | 53.4% | 17.9% | 0.12% | 8.1% |
| CCn1c(-c2nonc2N)nc2ccccc21 | -0.03% | 2.86% | 4.31% | 2.69% | 0.59% | 0.25% | 0.31% | 3.23% | -0.21% | 1.05% |
| Fc1ccc(-c2cc(-c3c[nH]nc3-c3ccccn3)ccn2)cc1 | -0.52% | 5.85% | 3.11% | 1.1% | 1.96% | 2.44% | 2.5% | -6.21% | -4.52% | 3.67% |
| O=S(=O)(CCNCc1ccc(-c2ccc3ncnc(Nc4ccc(OCc5cccc(F)c5)c(Cl)c4)c3c2)o1)c1ccccc1 | 1.88% | 2.78% | 5.07% | 2.06% | 4.7% | 5.79% | 4.97% | -2.76% | -2.79% | 1.84% |
| CS(=O)(=O)CCNCc1coc(-c2ccc3ncnc(Nc4ccc(OCc5ccccc5)cc4)c3c2)c1 | 1.09% | 3.94% | 14.9% | 3.16% | 2.3% | 3.27% | 9.61% | -1.74% | 0.61% | 2.35% |
| CCn1cc(-c2ccnc3[nH]ccc23)c(-c2cccc(NC(=O)Nc3ccc(OCc4ccccc4)cc3)c2)n1 | 3.27% | 7.42% | 34.1% | -3.05% | 2.9% | -1.9% | -2.19% | -9.12% | 0.52% | 0.03% |
| Cc1ccc(O)cc1Nc1ccnc2cc(-c3ccccn3)ccc12 | 30.8% | 52.2% | 82.7% | 82.1% | 95.7% | 3.74% | 4.17% | 1.48% | -4% | 4.12% |
| CCn1c(-c2nonc2N)nc2c(C#CC(C)(C)O)nc(OC[C@H](N)c3ccccc3)cc21 | 2.04% | 0.69% | 5.54% | 6.07% | 30.4% | 2.64% | 2.43% | -0.59% | -3.88% | 0.23% |
| COc1cccc(-c2c[nH]c3c(N/N=C/c4ccncc4)ncnc23)c1 | 2.46% | 14.2% | 54.2% | 2.08% | 18.4% | 6.9% | 39% | 16.4% | 10.5% | 7.3% |
| COc1ccc(-c2nn3ncccc3c2-c2ccnc(Nc3ccc4c(c3)OCCO4)n2)cc1 | 1.91% | 47.9% | 79.8% | 4.09% | 26.8% | -1.66% | -0.57% | -7.3% | -1.85% | -0.58% |
| COc1cc2ncn(-c3cc(OCc4ccccc4C(F)(F)F)c(C(=O)N(C)C)s3)c2cc1OC | 2.15% | 0.95% | 6.42% | -0.21% | 6.59% | -1.41% | 0.81% | -1.94% | 1.47% | 0.67% |
